# RGS4 inhibitor: human RGS4 inhibition. Potency, µM (highest dose often 114 µM), inactives show at the top dose activity change, negative = inhibition, hits mostly inhibitors. Transcreener GDP fluorescence polarization, RGS4-accelerated GTP hydrolysis. actives 0.039% (n = 390,000). P49798. AID 504845; further: on the % scale 0 is the no-effect control and ±100 the full control effect; nearly all actives have a fitted effect of over 75% in size
#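 MLSMR compounds (23 nl, pin-transferred) preincubated 10 min at room temperature with a 500nM (2x) first reagent, then RGS4 at 900nM (2x) plus Transcreener GDP mix added; fluorescence polarization (620/688 nm) read before and after 90 min at 30 °C.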
# PTHR1 agonist: activates the human parathyroid hormone receptor PTHR1. HEK293 GP2 PTHR1 cells, GloSensor cAMP luminescence, 1 h. Potency, µM (doses to about 115 µM), for inactives: at the highest dose activation, most hits filed as activators. actives 0.075% (n = 410,000); further: nearly all actives have a fitted effect of over 55% in size
#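 HEK-293-derived GP2 cells expressing PTHR1 and a GloSensor cAMP reporter, 3,000/well, plated overnight, given luciferin plus IBMX (each 0.5 mM as added) for 1 h at 37 °C, then compound for 1 h at 37 °C. Luminescence was read after 15 min at room temperature.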
# KAT2A inh: blocks human GCN5L2 histone acetyltransferase; GCN5L2 HAT assay, ThioGlo1 CoA-SH fluorescence; actives 0.21% (n = 390,000); Q92830; Potency, µM (series often up to 58.9 µM), without a hit: top-dose activity change, negative = inhibition, hits mostly inhibitors; further: on the % scale 0 is the no-effect control and ±100 the full control effect
# Target sequence (Q92830 whole entry, looked up): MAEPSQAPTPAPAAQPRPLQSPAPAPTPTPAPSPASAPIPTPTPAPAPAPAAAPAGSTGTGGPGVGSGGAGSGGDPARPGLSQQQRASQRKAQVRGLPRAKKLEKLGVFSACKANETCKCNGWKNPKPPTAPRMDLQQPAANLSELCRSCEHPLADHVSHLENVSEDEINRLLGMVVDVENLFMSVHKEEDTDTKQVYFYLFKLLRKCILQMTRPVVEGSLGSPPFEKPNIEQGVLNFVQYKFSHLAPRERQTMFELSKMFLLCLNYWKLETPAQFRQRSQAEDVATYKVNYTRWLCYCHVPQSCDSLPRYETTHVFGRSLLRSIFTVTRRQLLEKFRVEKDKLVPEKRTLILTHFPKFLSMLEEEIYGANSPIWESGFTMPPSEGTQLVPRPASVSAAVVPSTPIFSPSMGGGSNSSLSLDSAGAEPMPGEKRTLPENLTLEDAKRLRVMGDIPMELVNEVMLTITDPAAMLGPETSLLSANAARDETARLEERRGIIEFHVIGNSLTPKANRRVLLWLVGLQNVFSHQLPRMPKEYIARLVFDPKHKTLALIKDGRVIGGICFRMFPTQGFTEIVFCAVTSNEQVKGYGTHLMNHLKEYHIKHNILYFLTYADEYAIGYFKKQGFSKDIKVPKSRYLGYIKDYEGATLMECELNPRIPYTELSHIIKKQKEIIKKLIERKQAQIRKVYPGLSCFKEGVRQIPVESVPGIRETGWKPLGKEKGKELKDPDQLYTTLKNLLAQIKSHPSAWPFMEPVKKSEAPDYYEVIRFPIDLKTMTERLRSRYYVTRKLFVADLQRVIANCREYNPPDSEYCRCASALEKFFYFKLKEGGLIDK
#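 Enzyme at 20nM final was mixed with library compounds for 15 min at room temperature. Peptide H3(1-25) at 75uM, acetyl-CoA at 70uM and ThioGlo1 at 50uM were then added. Plates were read immediately and after 20 min (Ex340nm/Em540nm).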
# GLP1R inv ag: inverse agonists of human GLP-1 receptor. HEK293 GLP-1R CRE-luciferase, luminescence, 24 h; GLP-1R form is constitutively active. AID 624417. Potency, µM (top dose mostly 38.3 µM), for inactives: top-dose activity change, negative = inhibition, actives largely listed as inhibitors. actives 1.6% (n = 410,000); further: on the % scale 0 is the no-effect control and ±100 the full control effect; nearly all actives have a fitted effect of over 55% in size
#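 GLP-1R inverse agonism mode: basal reporter luminescence in engineered HEK293 cells measured after one day of compound exposure at 37 deg C, with a 12 min room-temperature detection step.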
# GLP-1R agonist: agonists of human GLP-1 receptor; P43220; HEK293 GLP-1R CRE-luciferase, luminescence, 4-6 h; cells express a hypersensitive GLP-1R form; Potency, µM (top dose mostly 45.6 µM), for inactives: at the highest dose activation, hits mostly activators; actives 0.007% (n = 380,000); AID 624172; further: % of control where 0% means no effect
# HEK293 tox: cytotoxic in the GLP-1 receptor inverse agonist counter-screen | HEK293 cAMP-luciferase reporter cells, luminescence, 24 h | Potency, µM (series often up to 38.3 µM), for the others: at the highest dose activity change, negative = inhibition, hits mostly inhibitors | actives 0.13% (n = 410,000) | AID 624418;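 further: loss of luciferase light is scored as toxicity; on the % scale 0 is the no-effect control and ±100 the full control effect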
#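 Cells in DMEM/10% Nu serum/1% pen-strep, 1536-well format. Pre-incubated 12 h, dosed with 23 nL compound, incubated a further 24 h. Luciferase detection, 12 min at room temp, luminescence.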
# * marks the source's active call; other numbers are inactive results; i = inactive; ? = inconclusive; · = no result given; [ ] = dose if it differs, or a comment. Compounds with a hit are over-represented: about 1.8% of the library has one in this group of screens. The call rests on the fitted dose curve; in most records, active means well fitted curve in the direction sought with a large enough effect; inconclusive means small, poorly fitted or top-dose-only effect, or another doubt; inactive means no such curve, though single readings can be large; an effect the other way counts as inactive or inconclusive. Potency means the concentration at half of the fitted maximal effect.
SMILES,RGS4 inhibitor,PTHR1 agonist,KAT2A inh,GLP1R inv ag,GLP-1R agonist,HEK293 tox
Cc1ccc(S(=O)(=O)c2nc(-c3cccc(C)c3)oc2N2CCCCC2)cc1,-9%,i,-17%,?,·,0%
COc1ccc(-c2cc(-c3nnc(COC(=O)CC4CC5CCC4C5)o3)c3ccccc3n2)cc1OC (stereo not given),-8%,i,35µM*,36%,12%,4%
COc1ccccc1CNC(=O)c1c[nH]c2ccc(S(=O)(=O)Nc3cc(C)cc(C)c3)cc2c1=O,2%,-35%,-10%,?,·,-17%
C/C(=C\[C@@H](NP(=O)(c1ccccc1)c1ccccc1)c1ccccc1)CO[Si](c1ccccc1)(c1ccccc1)C(C)(C)C,-28%,-3%,·,7.9µM*,-5%,-12%
Nc1cc(C(=O)O)c(Oc2ccc(Cl)cc2Cl)cc1C(=O)O,2%,i,-25%,-2%,-2%,1%
O=C(CN1CCCC1)Nc1ccc(Oc2ccc(NC(=O)CN3CCCC3)cc2)cc1,-8%,i,-2%,1.8µM*,6%,?
C[C@@H]1CN([C@H](C)CO)C(=O)c2cc(Br)cnc2O[C@@H]1CN(C)Cc1ccc(-c2ccccc2)cc1,·,-25%,·,?,6%,-8%
CC(C)Cn1c(N2CCN(CC(=O)Nc3ccc(Cl)cc3)CC2)nc2ccccc21,12%,-32%,5%,10µM*,7%,-24%
O=C1C2C3C=CC(C4CC34)C2C(=O)N1/N=C/c1ccc(-c2ccc([N+](=O)[O-])cc2)o1 (stereo not given),-6%,-31%,-5%,17%,4%,-13%
CCOC(=O)C1(CC2CCCCO2)CCN(Cc2nccn2-c2ccc(OC)cc2)CC1 (stereo not given),7%,i,2%,-22%,23%,?
NC(=S)N/N=C1/CCSc2ccc3ccccc3c21,?,-45%,7%,2.2µM*,14%,2µM*
CCN(CC)CCNC(=O)c1c(O)c2cccc3c2n(c1=O)CCC3,11%,-35%,1%,4.5µM*,0%,?
CC[C@H](C)[C@H](NC(=O)[C@H](CC(=O)O)NC(=O)[C@H](CC(C)C)NC(=O)[C@H](Cc1cnc[nH]1)NC(=O)[C@H](C)NC(=O)[C@H](Cc1ccccc1)NC(=O)[C@H](Cc1ccc(O)cc1)NC(=O)[C@@H](NC(=O)[C@H](C)NC(=O)[C@H](CCC(=O)O)NC(=O)[C@H](CCCCN)NC(=O)[C@H](CC(=O)O)NC(=O)[C@H](CCSC)NC(=O)[C@H](CC(C)C)NC(C)=O)C(C)C)C(=O)N[C@H](C(=O)N[C@@H](Cc1c[nH]c2ccccc12)C(=O)O)[C@@H](C)CC,·,·,0%,·,·,·
COc1ccc(-c2sc(Nc3ccccc3)n[n+]2-c2ccc(F)cc2)cc1Br,-7%,24%,-3%,-6%,5%,0%
CCCc1c(C(=O)N/N=C/C(C)=C/c2ccccc2)nnn1-c1nonc1N,3%,-15%,-5%,-10%,0%,-1%
Cc1cc(N2CCC(C)CC2)nc2ccc(NC(=O)CCC(=O)N3CCN(c4ccccc4F)CC3)cc12,6%,i,-22%,?,·,-20%
Cc1ccc(NC(=O)C2(c3ccc([N+](=O)[O-])cc3)CCCC2)cc1,1%,-36%,-7%,10µM*,-2%,-25%
COc1ccccc1C(=O)NC1CCCCCCC1,24%,-12%,0%,7.1µM*,16%,-7%
CCOc1ccccc1NC(=O)NC1CC2CCCC(C1)N2Cc1nnnn1CCc1ccccc1 (stereo not given),-16%,i,-13%,10µM*,-4%,9%
Cc1sc2ncn(CCC(=O)O)c(=O)c2c1C,?,-23%[57.5 µM],-5%,-4%,-5%,0%
CCCCC/C=C\C/C=C\C/C=C\CCCCCCC(=O)O,?,·,-5%,·,·,·
CC(C)(C)OC(=O)NC(NC(=O)OCC1c2ccccc2-c2ccccc21)C(=O)O (stereo not given),·,·,28%,·,·,·
CCCCCCCC/C=C\C/C=C\C/C=C\CCCC(=O)O,?,·,-8%,·,·,·
COc1cc(NC(=O)[C@@H](NC(=O)N2CCn3c2nc2ccccc23)C(C)C)cc(OC)c1,21%,i,-7%,10µM*,6%,?
CCCSc1nsc(NC(=O)C(c2ccccc2)c2ccccc2)n1,-14%,-15%[57.5 µM],2%,3.2µM*,-11%,?
SMILES,RGS4 inhibitor,PTHR1 agonist,KAT2A inh,GLP1R inv ag,GLP-1R agonist,HEK293 tox
S=C(NCCSCc1ccc(Cl)cc1Cl)Nc1ccccc1,-3%,i,?,3.5µM*,0%,-8%
C#CCn1c(=O)c2c(nc(/C=C/c3cccc(OC)c3)n2C)n(CCCOP(=O)(O)O)c1=O,·,·,0%,·,·,·
CN(Cc1ccccc1)C(=O)Nc1c(Cl)cccc1Cl,·,?,·,-6%,0%,10%
CSCCC1NC(=S)N(Cc2ccccc2)C1=O (stereo not given),38%,i,-5%,10µM*,19%,-23%
COc1cccc(CNc2nc(NC(C)C)nc3ccsc23)c1OC,·,-55%,·,11µM*,-2%,?
CCOC(=O)C(CCc1ccccc1)NC(C)C(=O)N1Cc2cc(OC)c(OC)cc2CC1C(=O)O (stereo not given),·,·,-1%,·,4%,·
COc1cccc(-c2csc(N3CCN(CC(=O)NNC(=O)c4ccc(Br)cc4)CC3)n2)c1,-2%,-35%,-3%,11µM*,-3%,4%
COc1cccc(C(C)NC(=O)Nc2ccccc2Cl)c1 (stereo not given),20%[11.4 µM],-7%,4%,13µM*,-1%,23%
Cc1cc(SCC(=O)NCC2CCCO2)nc2ccccc12 (stereo not given),-13%,-10%,-1%,?,10%,-4%
CN(C)CCCCCCCCCCC(=O)/C=N/O,25%,i,·,10µM*,4%,-6%
COc1ccc(CCN2C(=S)N(C)C(=O)C2CC(=O)Nc2ccc(OC)cc2)cc1 (stereo not given),-10%,-5%,-2%,?,17%,4%
CCCCn1c(N)c(N(CCC(C)C)C(=O)C2CC(=O)N(c3ccccc3OCC)C2)c(=O)[nH]c1=O (stereo not given),-18%,-25%,1%,3%,3%,12%
CN1CCN(c2ncc3nc(-c4cc(F)cc(F)c4)c(=O)n(CCC#N)c3n2)CC1,·,·,25µM*,·,·,·
CC(C)COC(=O)N(C)c1ccc(C(O)(C(F)(F)F)C(F)(F)F)cc1,26%,-30%,-12%,8.9µM*,10%,4%
CCOC(=O)C1CCN(C(c2ccc(OCC)cc2)c2c(O)cc(C)n(CCOC)c2=O)CC1 (stereo not given),10%,0%,-3%,-7%,·,9%
COc1cc(C(CCN2CCCC2)c2c(OC)cc(OC)c3c2OC(=O)CC3c2ccc(N(C)C)cc2)cc(OC)c1OC (stereo not given),-24%,·,·,·,·,·
COc1ccc2cc1Oc1cc3c(cc1OC)CC[N+](C)(C)C3Cc1ccc(cc1)Oc1c(OC)c(OC)cc3c1C(C2)[N+](C)(C)CC3 (stereo not given),·,·,20µM*,·,-5%,·
O=C(CCl)N(C1CCCC1)C1CCS(=O)(=O)C1 (stereo not given),-34%,-11%,-1%,4.5µM*,-2%,6%
Cc1ccc2sc(N(CCCN(C)C)C(=O)c3ccc(S(=O)(=O)N(C)C4CCCCC4)cc3)nc2c1C,-14%,-4%,-6%,2.8µM*,-7%,?

# Bioassay records (PubChem BioAssay)
